Test results: PubChem BioAssay AID1159580 (chemical genetic matrix, 2015)
Where “and” joins values, the source holds several entries; their conditions need not be identical. Identical values can stand only once. Hit rate of the full screen: of about 5,500 compounds, about 2,000 (36%) were called active. Inconclusive results (about 18%) are left out. Cut-off read from the data, not from the text of the source: active = normalized growth mostly below about 0.91 (no sharp cut-off); inconclusive = no clear call, values can overlap the other calls; inactive = mostly above about 0.92. The list shows a part of the results.

Assay: chemical genetic growth profiling, strain panel (AID 1159580);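 note: tested at 20 µM; growth read once vehicle control cultures reached saturation at 30 °C; 1 = growth at the plate median or of vehicle wells; lower values mean less growth of the strain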
Details: S. cerevisiae deletion strains, growth OD

Measured: normalized growth

CC(=O)Oc1cccc(O)c1
inactive: locus YAL021C, strain ccr4, stronger effect = lower value 1 | locus YAL026C, strain drs2, stronger effect = lower value 1.04 | locus YAL030W, strain snc1, stronger effect = lower value 1.01 | locus YBL061C, strain skt5, stronger effect = lower value 1.02 | locus YBR009C, strain hhf1, stronger effect = lower value 1.01 | locus YBR021W, strain FUR4, stronger effect = lower value 0.973 | locus YBR023C, strain chs3, stronger effect = lower value 1.03 | locus YBR171W, strain sec66, stronger effect = lower value 1.03 | locus YBR229C, strain ROT2, stronger effect = lower value 1 | locus YBR231C, strain swc5, stronger effect = lower value 1.03 | locus YBR279W, strain paf1, stronger effect = lower value 1.02 | locus YCL011C, strain gbp2, stronger effect = lower value 1.02 | locus YCL016C, strain dcc1, stronger effect = lower value 1.01 | locus YCL029C, strain bik1, stronger effect = lower value 1.01 | locus YCL069W, strain vba3, stronger effect = lower value 1.03 | locus YCR088W, strain abp1, stronger effect = lower value 1.02 | locus YDL005C, strain med2, stronger effect = lower value 1.03 | locus YDL035C, strain GPR1, stronger effect = lower value 1.01 | locus YDL040C, strain nat1, stronger effect = lower value 1.02 | locus YDL074C, strain BRE1, stronger effect = lower value 0.996 | locus YDL101C, strain DUN1, stronger effect = lower value 1.01 | locus YDL134C, strain PPH21, stronger effect = lower value 1.01 | locus YDL185W, strain tfp1, stronger effect = lower value 1.03 | locus YDL192W, strain arf1, stronger effect = lower value 1.02 | locus YDR001C, strain nth1, stronger effect = lower value 1.02 | locus YDR069C, strain doa4, stronger effect = lower value 1.03 | locus YDR101C, strain arx1, stronger effect = lower value 0.996 | locus YDR137W, strain rgp1, stronger effect = lower value 1.05 | locus YDR159W, strain sac3, stronger effect = lower value 1.05 | locus YDR162C, strain NBP2, stronger effect = lower value 1.02 | locus YDR195W, strain ref2 1.03 | locus YDR297W, strain sur2, stronger effect = lower value 1.04 | locus YDR318W, strain mcm21, stronger effect = lower value 1.01 | locus YDR334W, strain swr1, stronger effect = lower value 1.01 | locus YDR335W, strain msn5, stronger effect = lower value 1.01 | locus YDR388W, stronger effect = lower value 1.02 | locus YDR392W, strain spt3, stronger effect = lower value 1.01 | locus YDR502C, strain sam2, stronger effect = lower value 1.03 | locus YEL003W, strain gim4, stronger effect = lower value 1.02 | locus YEL037C, strain rad23, stronger effect = lower value 1.02 | locus YEL061C, strain CIN8 (second series), stronger effect = lower value 1.02 | locus YEL061C, strain CIN8, stronger effect = lower value 1.01 | locus YER015W, strain faa2, stronger effect = lower value 1.02 | locus YER110C, stronger effect = lower value 1.03 | locus YER111C, strain swi4, stronger effect = lower value 1.02 | locus YER155C, strain BEM2 (second series), stronger effect = lower value 1.02 | locus YER155C, strain BEM2, stronger effect = lower value 0.996 | locus YER167W, strain BCK2, stronger effect = lower value 1 | locus YFR010W, strain ubp6, stronger effect = lower value 1.04 | locus YGL078C, strain dbp3, stronger effect = lower value 1.02 | locus YGL086W, strain mad1, stronger effect = lower value 0.999 | locus YGL167C, strain pmr1, stronger effect = lower value 1.02 | locus YGL173C, strain kem1, stronger effect = lower value 1.04 | locus YGL227W, strain vid30, stronger effect = lower value 1.02 | locus YGL240W, strain doc1, stronger effect = lower value 1.02 | locus YGL248W, strain PDE1, stronger effect = lower value 1.01 | locus YGL253W, strain hxk2, stronger effect = lower value 1.02 | locus YGR078C, strain PAC10, stronger effect = lower value 1 | locus YGR135W, strain pre9, stronger effect = lower value 1.03 | locus YGR229C, strain SMI1, stronger effect = lower value 1 | locus YGR252W, strain gcn5, stronger effect = lower value 1.06 | locus YHR013C, strain ard1, stronger effect = lower value 1.02 | locus YHR027C, strain rpn1, stronger effect = lower value 1.02 | locus YHR030C, strain SLT2, stronger effect = lower value 1.01 and 0.949 | locus YHR079C, strain IRE1 (second series), stronger effect = lower value 1.01 | locus YHR079C, strain IRE1, stronger effect = lower value 0.967 | locus YHR094C, strain hxt1, stronger effect = lower value 1.01 | locus YHR129C, strain ARP1, stronger effect = lower value 1.01 | locus YHR142W, strain chs7, stronger effect = lower value 1.03 | locus YHR200W, strain rpn10, stronger effect = lower value 1.02 | locus YIL066C, strain RNR3, stronger effect = lower value 1 | locus YIL073C, strain SPO22, stronger effect = lower value 1.04 | locus YIL125W, strain kgd1, stronger effect = lower value 1.01 | locus YIR030C, strain dcg1, stronger effect = lower value 1.01 | locus YJL092W, strain hpr5, stronger effect = lower value 1.02 | locus YJL095W, strain BCK1 (second series), stronger effect = lower value 1.02 | locus YJL095W, strain BCK1, stronger effect = lower value 1.01 and 0.974 | locus YJL115W, strain asf1, stronger effect = lower value 1.01 | locus YJL129C, strain trk1, stronger effect = lower value 1.04 | locus YJL134W, strain LCB3, stronger effect = lower value 1.01 | locus YJL154C, strain vps35, stronger effect = lower value 1.02 | locus YJL164C, strain tpk1, stronger effect = lower value 1.01 | locus YJL166W, strain qcr8, stronger effect = lower value 1.03 | locus YJL168C, strain set2, stronger effect = lower value 1.02 | locus YJL187C, strain SWE1 (second series), stronger effect = lower value 1.01 | locus YJL187C, strain SWE1, stronger effect = lower value 1.02 | locus YJR043C, strain POL32, stronger effect = lower value 0.999 | locus YJR066W, strain TOR1, stronger effect = lower value 0.96
